Measured values published in the supplement of paper PMC6522484.
± gives the standard deviation of the averaged measurements.

Tests used:
[1] = tested on: DLD1; experiment: cell viability (CellTiter-Glo) relative to plate median (fraction of plate median); higher = more viable cells; details: 5 µM; treatment time 24 h; reporter: 7TFP
Procedure, shortened: (§1)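 Luminescence, normalised well by well to the plate median, is tabulated as a mean of independent replicates. There were two replicates, run on colorectal cancer lines stably transduced with lentiviral TCF/Wnt firefly luciferase reporters and dosed with library compounds at a final 5 µM for 24 h. Readouts were firefly luciferase or CellTiterGlo on parallel plates.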

[2] = tested on: HCT116; experiment: as above; details: 5 µM; treatment time 24 h; reporter: TCF4/Wnt
Procedure, shortened: as §1

[3] = tested on: SW480; experiment: as above; details: 5 µM; treatment time 24 h; reporter: 7TFP
Procedure, shortened: as §1

[4] = tested on: DLD1; experiment: TCF/Wnt firefly luciferase reporter signal relative to plate median (fraction of plate median); higher = higher Wnt reporter signal; details: 5 µM; treatment time 24 h; reporter: 7TFP
Procedure, shortened: as §1

[5] = tested on: SW480; experiment: as above; details: 5 µM; treatment time 24 h; reporter: 7TFP
Procedure, shortened: as §1

CN1CC(=O)NC1=N
cell viability [1]: 1.02 ± 0.04
cell viability [2]: 0.943 ± 0.021
cell viability [3]: 1.02 ± 0.021
TCF/Wnt firefly luciferase reporter signal [4]: 0.979 ± 0.059
TCF/Wnt firefly luciferase reporter signal [5]: 0.935 ± 0.13

O=C(CCCN1CCC(O)(c2ccc(Cl)cc2)CC1)c1ccc(F)cc1
cell viability [1]: 1 ± 0.021
cell viability [2]: 1.075 ± 0.0071
cell viability [3]: 0.995 ± 0.078
TCF/Wnt firefly luciferase reporter signal [4]: 1.08 ± 0.035
TCF/Wnt firefly luciferase reporter signal [5]: 1.05 ± 0.064

COc1cccc(O)c1O
cell viability [1]: 0.938 ± 0.059
cell viability [2]: 0.905 ± 0.11
cell viability [3]: 0.942 ± 0.0028
TCF/Wnt firefly luciferase reporter signal [4]: 0.96 ± 0.099
TCF/Wnt firefly luciferase reporter signal [5]: 0.978 ± 0.088

COc1ccc(/C=C/C(=O)c2cc(O)ccc2O)cc1
cell viability [1]: 0.979 ± 0.044
cell viability [2]: 0.959 ± 0.073
cell viability [3]: 0.98 ± 0.029
TCF/Wnt firefly luciferase reporter signal [4]: 1.18 ± 0.014
TCF/Wnt firefly luciferase reporter signal [5]: 1.05 ± 0.17

CC1=C(/C=C/C(C)=C/C=C/C(C)=C/C=C/C=C(C)/C=C/C=C(C)/C=C/C2=C(C)CCCC2(C)C)C(C)(C)CCC1 [beta-CAROTENE]
cell viability [1]: 0.966 ± 0.0042
cell viability [2]: 1 ± 0.064
cell viability [3]: 0.984 ± 0.0014
TCF/Wnt firefly luciferase reporter signal [4]: 0.932 ± 0.018
TCF/Wnt firefly luciferase reporter signal [5]: 0.983 ± 0.052

COc1ccc2c(c1)OCC(Cc1ccc(OC)c(O)c1)C2=O (stereo not given)
cell viability [1]: 0.937 ± 0.0099
cell viability [2]: 0.847 ± 0.043
cell viability [3]: 1.09 ± 0.035
TCF/Wnt firefly luciferase reporter signal [4]: 0.707 ± 0.13
TCF/Wnt firefly luciferase reporter signal [5]: 0.883 ± 0.047

OCCN1C[C@H](O)[C@@H](O)[C@H](O)[C@H]1CO
cell viability [1]: 0.86 ± 0.15
cell viability [2]: 0.957 ± 0.19
cell viability [3]: 0.97 ± 0.025
TCF/Wnt firefly luciferase reporter signal [4]: 0.954 ± 0.11
TCF/Wnt firefly luciferase reporter signal [5]: 0.988 ± 0.06

CC(=O)OCC(=O)[C@@]1(O)[C@H](OC(C)=O)C[C@H]2[C@@H]3CCC4=CC(=O)C=C[C@]4(C)[C@@]3(F)[C@@H](O)C[C@@]21C
cell viability [1]: 1.01 ± 0.069
cell viability [2]: 1.09 ± 0.057
cell viability [3]: 1.03 ± 0.052
TCF/Wnt firefly luciferase reporter signal [4]: 1.1 ± 0.26
TCF/Wnt firefly luciferase reporter signal [5]: 0.894 ± 0.069

Oc1ccc(Cl)c2cccnc12
cell viability [1]: 1.025 ± 0.0071
cell viability [2]: 0.988 ± 0.032
cell viability [3]: 1.02 ± 0.021
TCF/Wnt firefly luciferase reporter signal [4]: 0.935 ± 0.069
TCF/Wnt firefly luciferase reporter signal [5]: 1.09 ± 0.042

CC(C(=O)O)c1ccc(-c2ccccc2)c(F)c1 (stereo not given)
cell viability [1]: 1.09 ± 0.11
cell viability [2]: 1.11 ± 0.078
cell viability [3]: 1.04
TCF/Wnt firefly luciferase reporter signal [4]: 1.07 ± 0.014
TCF/Wnt firefly luciferase reporter signal [5]: 1.02 ± 0.035

CC[C@H]1OC(=O)[C@H](C)[C@@H](O[C@H]2C[C@@](C)(OC)[C@@H](O)[C@H](C)O2)[C@H](C)[C@@H](O[C@@H]2O[C@H](C)C[C@H](N(C)C)[C@H]2O)[C@](C)(O)C[C@@H](C)/C(=N\OCOCCOC)[C@H](C)[C@@H](O)[C@]1(C)O
cell viability [1]: 1.03 ± 0.079
cell viability [2]: 1.12 ± 0.26
cell viability [3]: 1.12 ± 0.057
TCF/Wnt firefly luciferase reporter signal [4]: 0.907 ± 0.13
TCF/Wnt firefly luciferase reporter signal [5]: 1.03 ± 0.05

CC(=O)O[C@]1(C(C)=O)CC[C@H]2[C@@H]3C=C(Cl)C4=CC(=O)CC[C@]4(C)[C@H]3CC[C@@]21C
cell viability [1]: 0.905 ± 0.016
cell viability [2]: 0.972 ± 0.082
cell viability [3]: 1.04 ± 0.042
TCF/Wnt firefly luciferase reporter signal [4]: 0.9805 ± 0.0064
TCF/Wnt firefly luciferase reporter signal [5]: 1.06 ± 0.088

NC(=O)N1c2ccccc2C=Cc2ccccc21
cell viability [1]: 0.931 ± 0.098
cell viability [2]: 1.01 ± 0.029
cell viability [3]: 1.004 ± 0.0092
TCF/Wnt firefly luciferase reporter signal [4]: 1.05 ± 0.042
TCF/Wnt firefly luciferase reporter signal [5]: 0.937 ± 0.17

OC[C@H]1O[C@H]([S-])[C@H](O)[C@@H](O)[C@@H]1O.[Au+]
cell viability [1]: 0.945 ± 0.21
cell viability [2]: 0.921 ± 0.019
cell viability [3]: 1.11 ± 0.021
TCF/Wnt firefly luciferase reporter signal [4]: 0.891 ± 0.12
TCF/Wnt firefly luciferase reporter signal [5]: 0.265 ± 0.088
